Reference: PubChem BioAssay AID602430 (NMMLSC, 2012)
The other results are listed elsewhere or left out. Calls of active or inactive are those of the source.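 Rule for the calls: active = repeat-averaged ratio response below 75% of DMSO, the collection mean minus 3 SD; inactive = the rest.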

Each molecule was assayed against ATP-binding cassette sub-family B member 6 (Homo sapiens) (UniProt Q9NP58) (assay: ABCB6 transporter inhibitors, confirmation, K562-ABCB6 cells, flow cytometry, cherry pick 1 (AID 602430;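 note: median porphyrin fluorescence at 575 nm with 488 nm excitation from mitochondria; lower ratio means less porphyrin signal so ABCB6 inhibition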)). Conditions: K562-ABCB6 porphyrin accumulation, 1 h, at 10 µM, active compounds read low.
ATP-binding cassette sub-family B member 6 (Homo sapiens), sequence (Q9NP58 whole entry, looked up): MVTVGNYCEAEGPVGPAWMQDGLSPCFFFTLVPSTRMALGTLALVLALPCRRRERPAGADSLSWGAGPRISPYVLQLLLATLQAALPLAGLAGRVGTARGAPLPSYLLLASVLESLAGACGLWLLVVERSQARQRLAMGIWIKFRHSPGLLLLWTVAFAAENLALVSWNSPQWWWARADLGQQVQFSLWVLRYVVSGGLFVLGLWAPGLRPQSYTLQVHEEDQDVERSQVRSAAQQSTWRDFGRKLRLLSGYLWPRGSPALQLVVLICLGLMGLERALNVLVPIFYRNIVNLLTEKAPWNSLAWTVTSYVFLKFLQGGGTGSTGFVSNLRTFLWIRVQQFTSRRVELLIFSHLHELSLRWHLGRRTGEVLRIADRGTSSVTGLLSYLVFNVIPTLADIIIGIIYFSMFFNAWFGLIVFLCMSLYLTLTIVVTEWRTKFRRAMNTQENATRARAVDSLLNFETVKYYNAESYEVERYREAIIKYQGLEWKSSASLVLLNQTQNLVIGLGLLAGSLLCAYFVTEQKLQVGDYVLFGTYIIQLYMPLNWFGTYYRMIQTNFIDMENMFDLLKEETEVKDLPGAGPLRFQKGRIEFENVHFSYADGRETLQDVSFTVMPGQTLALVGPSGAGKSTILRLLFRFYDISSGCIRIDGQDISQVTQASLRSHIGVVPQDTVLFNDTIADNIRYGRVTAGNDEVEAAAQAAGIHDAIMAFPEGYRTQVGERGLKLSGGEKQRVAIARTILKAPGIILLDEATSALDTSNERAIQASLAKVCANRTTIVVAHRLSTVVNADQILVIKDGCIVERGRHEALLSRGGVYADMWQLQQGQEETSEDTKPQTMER

Ratio response (% of DMSO), inactive:
COc1cc2[nH]c(=S)n(Cc3ccc(F)cc3)c(=O)c2cc1OC 100%
Cc1ccc(NC(=O)N2CCC(c3nc4c(nnn4Cc4c(F)cccc4Cl)c(=O)[nH]3)CC2)cc1 98%
CCCOC(=O)C1=C(C)NC2=C(C(=O)C(C(=O)OC)C(C)C2)C1c1ccc(N(C)C)cc1 (centres undefined) 100%
CCOc1ccc(NC(=O)CC2NCCNC2=O)cc1 (centres undefined) 100%
COc1ccc(CCNC2=C(Cl)C(=O)N(Cc3ccccc3)C2=O)cc1OC 100%
Cc1ccc(Cl)cc1N1CCN(C(=O)c2cccc3c(=O)c(C)c(-c4ccccc4)oc23)CC1 102%
Cc1cc(C)cc(NC(=O)NCc2ccccn2)c1 96%
COc1ccc(CCNS(=O)(=O)c2ccc(F)cc2)cc1OC 101%
CC(C(=O)Nc1ccc(F)c(F)c1F)N1CCCCCC1 (centres undefined) 101%
CCOC(=O)N1CCN(C(=O)CN(C2CCCCC2)S(C)(=O)=O)CC1 101%
CC1(C(=O)NS(=O)(=O)c2cccc(F)c2)CCN1C(=O)Cc1cc(F)ccc1F (centres undefined) 97%
Cc1cccc(NC(=O)c2nc(S(=O)(=O)Cc3ccccc3)ncc2Cl)c1 90%
CCn1c(COc2ccccc2)nnc1SCC(=O)Nc1ccc2c(c1)OCCO2 97%
Cc1ccc(SCC(=O)Nc2ncc(C)s2)cc1 103%
Cc1ccccc1NC(=O)C(C)OC(=O)CCC(=O)N(CC(C)C)c1c(N)n(CC(C)C)c(=O)[nH]c1=O (centres undefined) 101%
O=C1CCCC2=C1C(c1cccs1)n1nc(SCc3ccccc3)nc1N2 (centres undefined) 102%
CC1(C)Cc2c(C#N)c(SCc3nc4ccccc4[nH]3)nc(N3CCOCC3)c2CO1 96%
Cc1ccccc1OCC(=O)Nc1nnc(S(=O)(=O)N2CCCC2)s1 101%
CCC(=O)N1CCCC1(C)C(=O)Nc1ccc2c(c1)CCN2C(C)=O (centres undefined) 99%
O=C(Cc1cccs1)NCc1cccc(C(F)(F)F)c1 103%
Cc1nn(-c2ccccc2)c(C)c1C(=O)OCC(=O)NC(=O)NC1CCCCC1 97%
O=C(COc1ccc(-n2cnnn2)cc1)Nc1ccccc1Cl 99%
O=C(Nn1cnc2ccccc2c1=O)c1ccc(F)cc1Cl 93%
COc1ccccc1C(=O)C(O)c1ccccc1OC (centres undefined) 102%
CCS(=O)(=O)N1CCC(N2CCN(c3ccccc3)CC2)CC1 103%
Cc1ccc2nc3c(cc(C(=O)NCCc4ccccc4)c(=N)n3CC3CCCO3)c(=O)n2c1 (centres undefined) 102%
O=C(NCCSc1ncc(-c2ccccc2)[nH]1)c1ccco1 102%
COc1cccc(N(CC(=O)N2CCc3ccccc3C2)S(C)(=O)=O)c1 100%
O=C(c1ccc(Cl)cc1)c1cnc(Nc2ccccc2)s1 102%
COC(=O)CNC(=O)c1cc(-c2ccncc2)nc2ccccc12 101%
Cc1cccc(CS(=O)(=O)c2ncc(Cl)c(C(=O)Nc3ccc(F)cc3)n2)c1 89%
Cc1cccc(N2CCN(C(=O)CCS(=O)(=O)c3ccc4c(c3)NC(=O)C(C)S4)CC2)c1C (centres undefined) 96%
CC(C)C(=O)NCC(c1cccs1)S(=O)(=O)c1ccc(F)cc1 (centres undefined) 100%
OCCC1CN(Cc2cnc(-c3ccccc3)s2)CCN1CCc1ccccc1 (centres undefined) 102%
